Laboratory results published in PubChem BioAssay AID1628 (Sanford-Burnham Center for Chemical Genomics, 2009).
Hit rate of the full screen: of about 190,000 compounds, about 930 (0.49%) were called active. The list shows a part of the results. Potency and affinity values are given separately. Unmarked numbers belong to inactive results.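 How the source made its calls: active means z-score of insulin promoter reporter brightness in nuclei below -3 at 5 µM, with at least 500 cells counted; inconclusive means wells with under 500 cells, flagged as toxic or sparse; inactive means the rest.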

experiment: insulin promoter down-regulators in MIN6 cells, imaging, high-content screening, mouse beta cells (AID 1628); conditions: MIN6 insulin promoter GFP reporter, at 5 µM, active compounds read low

Compound	z-score
O=C(NC1CCCC1)c1c[nH]c2ccc(F)cc2c1=O	-3.28 (active)
CC(C)C1S/C(=N/N=C/c2ccco2)NC1=O (stereo not given)	3.25
Cc1ccc(S(=O)(=O)Cn2nnnc2C(CC(C)C)N2CCN(c3ccccc3)CC2)cc1 (stereo not given)	-4.77 (active)
COc1ccc(-n2c(SCC(N)=O)nnc2-c2cccnc2)cc1	0.75
CCC(=O)NC(c1cccs1)c1cc(Cl)c2cccnc2c1O (stereo not given)	-4.24 (active)
COc1cccc(CN2CCN(C3CCN(c4cccc(C)c4C)CC3)CC2CCO)c1 (stereo not given)	-8.37 (active)
COC(=O)[C@H]1[C@H](C(=O)OC)[C@@H](C(=O)OC)N(c2ccc(OC)cc2)[C@@H]1C(=O)OC	-4.45 (active)
CCCCCCCCCCCC(=O)c1c(O)cccc1O	-0.04
COc1ccccc1NC(=O)COC(=O)C1CC2C=CC1C2 (stereo not given)	3.01
CCNc1ccc2noc3c2c1C(=O)c1ccccc1-3	4.91
CC(=O)Oc1cc2cccc(OC(C)=O)c(=O)c2c(OC(C)=O)c1OC(C)=O	-0.38
CCOc1cc2[nH]c(=S)n(CCCN(CC)CC)c(=O)c2cc1OCC	0.51
Cn1c(=O)n(C)c2cc(NC(=O)COc3ccc(Cl)cc3)ccc21	3.02
COc1ccc2nc(NC(=O)c3cccc(OCc4c(C)noc4C)c3)sc2c1	-3.94 (active)
CN(CCC#N)C(=O)COC(=O)c1ccc(Cl)c(S(N)(=O)=O)c1	-5.92 (active)
CCn1cc(C(=O)NCCN(C)CCc2ccccc2)c(=O)c2cc(S(=O)(=O)N(C)C)ccc21	3.87
Cc1nnc(NC(=O)c2sc3nc(-c4cccs4)cc(C(F)(F)F)c3c2N)s1	15.1
CCCN1C(=O)/C(=C/C=C2\N(CC)c3ccccc3C2(C)C)SC1=S	12.5
COc1ccc2[nH]cc(CCN3C(=O)CCC3=O)c2c1	-5.12 (active)
C/C(=N\NC(=O)c1cccc(N/N=C(\C)c2cc(O)ccc2O)c1)c1cc(O)ccc1O	-4.19 (active)
CCOC(=O)C1=C(N2CCCCC2)c2cc3c(n2C1=O)CCCC3	-3.42 (active)
CCOC(=O)N1CCC(NC(=O)c2cc(C(=O)Nc3ccc(OC)c(OC)c3)ccc2CO)CC1	3.42
COc1cccc(/C=N/NC(=O)CCn2cnc3ccccc32)c1	3.74
N=c1c2c(-c3ccccc3)c(-c3ccccc3)oc2ncn1CCCN1CCOCC1	-3.3 (active)

Compound	z-score
CCOc1ccccc1-c1c2cc(O)c(=O)cc-2oc2cc(O)c(O)cc12	8.08
CS(=O)c1nc(-c2ccc(Br)cc2)cc(-c2ccccc2)c1C#N (stereo not given)	-4.24 (active)
O=C1c2ccccc2-n2c1nc1ccccc1c2=O	-2.2
COc1ccc2c(c1)C(C)=CC(C)(C)N2C(=O)CNCc1ccc2c(c1)OCO2	-4.43 (active)
O=C(COc1ccc(S(=O)(=O)NCc2ccccc2)cc1Cl)N1CCOCC1	-4.71 (active)
S=c1[nH]c2ccc(Cl)cc2[nH]1	1.33
CCN(CC)c1ccc2cc(/C(N)=N/NC(=O)c3cccs3)c(=O)oc2c1	7.11
Cc1ccc2[nH]c(-c3ccccc3)c(CN(C)C)c(=O)c2c1	4.17
Cc1nc2ccccc2n1CC(=O)NCc1ccccc1	-3.91 (active)
CN(C)CCOCCOc1ccccc1-c1ccccc1	4.97
O=C(O)c1ccccc1NN=C1CCCCC1	-4.39 (active)
CCOc1ccc(CN(Cc2ccco2)C(c2cccs2)c2nnnn2C(C)(C)C)cc1 (stereo not given)	-3.47 (active)
C=CCN1C(=O)C(O)(CC(=O)c2ccc(OC)cc2OC)c2cc(Br)ccc21 (stereo not given)	-4.05 (active)
CCOC(=O)c1nnn(-c2nonc2N)c1-c1ccc(OC)cc1	-5.06 (active)
O=C(Nc1ccc(Br)cc1)C(c1ccccc1)c1ccccc1	-0.28
CCCCC1=CC2=C(c3ccco3)C(=O)C(C)(OC(=O)c3ccc(OC)cc3)C(=O)C2=CN1CC(C)C (stereo not given)	4.34
COc1ccc(N=C2NC(=O)S/C2=C\c2ccc(N(C)C)cc2)cc1	3.4
CCOC(=O)N1CCN(C(=O)NC2CCCCC2)CC1	3.74
Cc1nc2ncnn2c(N2CCCC(C(=O)Nc3ccc4c(c3)CCC4)C2)c1C (stereo not given)	-5.29 (active)
CCCCSc1ncc(C(=O)OCC)c(N)n1	2.51
Cc1ccc(C(=O)COC(=O)CNC(=O)c2ccc(N3C(=O)c4ccccc4C3=O)cc2)cc1C	-3.38 (active)
CCOc1ccccc1C(=O)Nc1nnc(COC)s1	0.76
CCOc1ccc2[nH]c(=O)c(CN(CCc3ccccc3)C(=O)N3CCOCC3)cc2c1	5.49
Cc1ccc(/C(N)=N/OC(=O)c2ccc(F)cc2)cc1	-4.16 (active)

Compound	z-score
COc1ccc(S(=O)(=O)N(CCCN2CCCC2=O)Cc2cc3c(C)ccc(C)c3[nH]c2=O)cc1	-4.34 (active)
CCOC(=O)CSC1=C(C#N)C(c2ccc(C)s2)CC(=O)N1 (stereo not given)	-3.15 (active)
Cc1cc(C)c2nc(NNC(=O)c3ccc(S(=O)(=O)N4CCc5ccccc5C4)cc3)sc2c1	-5.92 (active)
CCCN1CC=C2C(C#N)=C(N)C(C#N)(C#N)C(c3cc(OC)ccc3OC)C2C1 (stereo not given)	15.3
CCOC(=O)CCNC(=O)CNC(=O)OCc1ccccc1	-4.19 (active)
C/C(CC(=O)NCc1ccc(Cl)cc1)=N\NC(=O)Cc1ccccc1	-4.08 (active)
O=C(CCl)Nc1cccc2ncccc12	4.01
Cc1ccc(Nc2nc3c([nH]2)c(=O)n(C)c(=O)n3C)cc1	3.32
CN(C)c1ccc(/C=C2\N=C(c3ccc(Cl)c([N+](=O)[O-])c3)NC2=O)cc1	4.65
CCN1C=CC2=C(C#N)C(N)C(C#N)(C#N)C(c3ccccc3C(F)(F)F)C2C1 (stereo not given)	11
CCN1/C(=C/c2ccc3cc(C)ccc3[n+]2CC)Sc2ccccc21	16.5
CCC(=O)N1CCN(c2ccccc2NC(=O)COc2cc(C)ccc2C(C)C)CC1	-3.26 (active)
O=C1CC(=O)C(n2cncn2)C(c2ccc(Cl)cc2)C1 (stereo not given)	-5.08 (active)
CCc1ccccc1NC1=CC(=O)CC(C)(C)C1	1.6
Nc1c(C(=O)Nc2nccs2)sc2nc(-c3cccs3)cc(C(F)(F)F)c12	5.95
O=C(NCc1cccnc1)c1ccc(CN2CCc3ccccc3C2)cc1	0.66
NC(=O)c1cc2ccc(O)cc2oc1=NCc1ccccc1	6.96
COc1ccc2nc3ccccc3nc2c1	-1.09
Cc1cccc(N=CC=C2OC(C)(C)C(C)(C)O2)c1	-4.14 (active)
CCCCn1c(CN2CCN(c3cccc(Cl)c3)CC2)nc2c1c(=O)n(C)c(=O)n2C	-5.64 (active)
CCN(CC)c1ccc(NC(=O)C2CC3CCC2C3)cc1 (stereo not given)	-2.14
COc1ccc(C2=NC(=O)/C(=C\c3cc(OC)c(OC)c(OC)c3)O2)cc1	3.04
O=C(CNC(=O)c1cccc(F)c1)N/N=C/c1cc(Br)ccc1OC(=O)/C=C/c1ccco1	-8.62 (active)
O=C(OCC(=O)c1ccc[nH]1)c1ccccc1	2.07

Compound	z-score
CCOc1cc2[nH]c(=O)n(Cc3ccc(C(=O)NCCOC)cc3)c(=O)c2cc1OCC	1.15
CCn1cc(C(=O)O)c(=O)c2cnc(N3CCN(C(=O)Nc4cccc5ccccc45)CC3)nc21	-5.9 (active)
CC(Cc1c[nH]c2ccccc12)C(=O)O (stereo not given)	0
Cc1ccccc1NC(=S)N(CCN(C)C)C(C)c1ccccn1 (stereo not given)	-6.19 (active)
S=C(Nc1ccc(Oc2ccc(NC(=S)NC3CCCCC3)cc2)cc1)NC1CCCCC1	-5.62 (active)
CCCCCCc1cc2cc(-c3nnc(-c4ccccc4O)o3)c(=O)oc2cc1O	7.49
Oc1[nH]c2c(Cl)cc(Cl)cc2c1N=NC(=S)NCC1CCCO1 (stereo not given)	-3.65 (active)
CCOc1ccc(NC(=O)NC2CC(=O)N(c3ccc(OC)cc3)C2)cc1 (stereo not given)	2.29
Cc1ccc(S(=O)(=O)Nc2ccc(=O)n(Cc3ccc(Cl)c(Cl)c3)c2)cc1	3.26
COc1ccccc1N1C(=O)CC(Sc2n[nH]c(-c3cccc(C)c3)n2)C1=O (stereo not given)	-5.2 (active)
CC1=C(C(=O)Nc2ccc(F)cc2)C(c2ccncc2)C2=C(CCCC2=O)N1 (stereo not given)	1.21
Cn1c(SCC(=O)NNC(=O)Cc2ccccc2)nnc1-c1ccc(Cl)cc1	-3.49 (active)
COc1ccc(OC)c(-n2c(=S)[nH]c3c(sc(=S)n3-c3ccccc3)c2=O)c1	5.22
O=C(O)c1ccc(N2C(=O)Nc3ccccc3N2O)cc1	2.34
Cn1c(=O)[nH]c(=O)c2c1nc(N1CCCCC1)n2CCCSc1nc2ccccc2s1	0.01
C/C=C/c1ccc(OCCCN2C(=O)NC(C)(C)C2=O)c(OC)c1	-0.86
COc1ccc(Cl)cc1NC(=O)CN1CCC(n2nnc3cc(C)ccc32)CC1	-4.05 (active)
COC(=O)c1cc(NC(=O)c2ccccc2)c(=O)oc1/C=C/Nc1ccc(Oc2ccccc2)cc1	10.8
N#C/C(C(=O)c1ccccc1)=C1/SC=C(N)N1c1ccccc1	5.96
Cc1cc(C)cc(N(CC(=O)Nc2cccc(C)n2)S(=O)(=O)c2c(C)noc2C)c1	2.42
CCOC(=O)CSc1nc2cc3c(cc2cc1CC)OCCO3	0.81
Cc1sc2ncnc(Sc3ccccc3C(=O)Nc3ccc(Br)cc3)c2c1C	-5.49 (active)
COCCCNC(=O)c1c(N)n(/N=C/c2cccnc2)c2nc3ccccc3nc12	-3.07 (active)
